Design in all cases: scale not given: direction of the effect not stated beside the values
Assay [1] has as its target Protein translocase subunit SecA (Escherichia coli (strain K12)) (UniProt P10408). Briefly: Assay to Identify E. coli SecA ATPase Inhibitors. The assay is classed as functional. To be noted: 30 µM.
Assay [2] concerns the target T1, Ubiquitin-activating enzyme e1, putative (Leishmania donovani (strain BPK282A1)) (UniProt E9BSI1).
T1 sequence (whole entry): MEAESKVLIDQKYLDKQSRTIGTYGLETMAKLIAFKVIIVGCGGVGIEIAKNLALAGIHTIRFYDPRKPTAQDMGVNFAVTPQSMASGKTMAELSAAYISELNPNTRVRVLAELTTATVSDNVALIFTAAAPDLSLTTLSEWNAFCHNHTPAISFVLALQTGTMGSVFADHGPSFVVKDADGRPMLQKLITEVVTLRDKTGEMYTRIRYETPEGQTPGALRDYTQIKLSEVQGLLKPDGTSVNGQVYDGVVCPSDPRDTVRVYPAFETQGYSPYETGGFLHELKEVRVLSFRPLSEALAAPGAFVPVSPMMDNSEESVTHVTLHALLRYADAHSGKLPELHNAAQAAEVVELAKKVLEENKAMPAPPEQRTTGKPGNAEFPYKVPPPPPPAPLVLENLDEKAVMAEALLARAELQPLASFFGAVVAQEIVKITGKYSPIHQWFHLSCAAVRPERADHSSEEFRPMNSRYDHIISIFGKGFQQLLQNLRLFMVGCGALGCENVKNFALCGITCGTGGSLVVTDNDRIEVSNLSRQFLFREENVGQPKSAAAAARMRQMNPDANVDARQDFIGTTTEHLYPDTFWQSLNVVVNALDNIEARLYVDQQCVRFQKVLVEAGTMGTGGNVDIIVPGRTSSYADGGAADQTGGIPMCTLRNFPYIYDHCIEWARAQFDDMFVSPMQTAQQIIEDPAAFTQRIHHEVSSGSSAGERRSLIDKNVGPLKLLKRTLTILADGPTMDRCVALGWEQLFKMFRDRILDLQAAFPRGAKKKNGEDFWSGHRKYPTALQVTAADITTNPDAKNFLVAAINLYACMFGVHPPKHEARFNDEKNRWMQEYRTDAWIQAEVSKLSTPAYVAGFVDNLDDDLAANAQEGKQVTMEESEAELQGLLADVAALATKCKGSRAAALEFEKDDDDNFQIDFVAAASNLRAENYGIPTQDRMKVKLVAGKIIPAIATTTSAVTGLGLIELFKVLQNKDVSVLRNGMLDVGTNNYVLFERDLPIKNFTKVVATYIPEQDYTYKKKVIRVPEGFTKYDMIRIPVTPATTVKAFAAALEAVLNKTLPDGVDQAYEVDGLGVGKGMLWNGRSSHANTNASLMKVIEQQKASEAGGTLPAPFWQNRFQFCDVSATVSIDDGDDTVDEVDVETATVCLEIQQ
Briefly: Leishmania donovani Ubiquitin Activating Enzyme (LdE1). The assay is classed as functional. To be noted: 30 µM.

The target of assay [3] is AMP-activated protein kinase, AMPK (Homo sapiens) (UniProt P54646+O43741+P54619+Q9UGJ0+Q9Y478+Q13131+Q9UGI9). Description: AMP-dependent Kinase enzyme assay. An in vitro enzyme assay that detects ADP turnover that is directly proportional to AMPK activity. This uses naive AMPK that is activated during the assay with MK-8722. The conditions noted are these: 30 µM. The class given is functional.

The target of assay [4] is Sialic acid-binding Ig-like lectin 9 (Homo sapiens) (UniProt Q9Y336). Briefly: Hs-Siglec9 ALPHAscreen SOP 20170721. To be noted: 10 µM. Background: Alpha assays give light when donor and acceptor beads are brought close together.
A further assay has as its system Trypanosoma cruzi. Briefly: Trypanosoma cruzi phosphomannomutase and mannose-1-phosphate guanylyltransferase assay. The class given is functional. To be noted: 10 µM.
Assay [5] addresses T2, Arginase-2, mitochondrial (Homo sapiens) (UniProt P78540).
T2 sequence (whole entry): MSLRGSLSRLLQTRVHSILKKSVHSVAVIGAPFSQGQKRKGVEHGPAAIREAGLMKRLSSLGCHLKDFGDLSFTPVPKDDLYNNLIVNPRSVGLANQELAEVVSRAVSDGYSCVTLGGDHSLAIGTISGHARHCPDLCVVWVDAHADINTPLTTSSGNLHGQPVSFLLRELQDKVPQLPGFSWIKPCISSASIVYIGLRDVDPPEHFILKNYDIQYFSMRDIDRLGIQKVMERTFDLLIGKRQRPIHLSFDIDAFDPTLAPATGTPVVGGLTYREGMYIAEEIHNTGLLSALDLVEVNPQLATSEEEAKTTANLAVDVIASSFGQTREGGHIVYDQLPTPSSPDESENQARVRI
Briefly: in vitro enzyme assay to detect the production of urea directly proportional to the activity of Arginase II. Also: in the data most compounds retested in dose-response had high values. The assay is classed as functional. To be noted: 33.3 µM.

Assay [6] has as its target T3, Proteasome subunit beta (Trypanosoma cruzi) (UniProt O96673).
T3 sequence (whole entry): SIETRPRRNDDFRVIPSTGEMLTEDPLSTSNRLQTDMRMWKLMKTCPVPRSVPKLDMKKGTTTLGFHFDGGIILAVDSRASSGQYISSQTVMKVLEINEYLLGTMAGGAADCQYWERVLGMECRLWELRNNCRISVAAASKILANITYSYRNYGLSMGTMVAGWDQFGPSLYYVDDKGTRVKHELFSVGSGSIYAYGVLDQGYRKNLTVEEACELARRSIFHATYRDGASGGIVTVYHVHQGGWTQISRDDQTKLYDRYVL
Description: Trypanosoma cruzi proteasome chymotrypsin-like activity (TcProtChymo) assay. Also: in the data most compounds retested in dose-response had high values. The class given is functional. The conditions noted are these: 9.37 µM.

The species named for another assay is Homo sapiens. Description: To identify inhibition of the IFN signalling (Jak-Stat) pathway via expression of an eGFP reporter gene under the control of an IFN-stimulated response element (ISRE) containing MxA promoter. The assay is classed as functional. To be noted: 30 µM.
Assay [7] concerns the target T4, Tyrosyl-tRNA synthetase, putative (Trypanosoma cruzi (strain CL Brener)) (UniProt Q4DSP6).
T4 sequence (whole entry): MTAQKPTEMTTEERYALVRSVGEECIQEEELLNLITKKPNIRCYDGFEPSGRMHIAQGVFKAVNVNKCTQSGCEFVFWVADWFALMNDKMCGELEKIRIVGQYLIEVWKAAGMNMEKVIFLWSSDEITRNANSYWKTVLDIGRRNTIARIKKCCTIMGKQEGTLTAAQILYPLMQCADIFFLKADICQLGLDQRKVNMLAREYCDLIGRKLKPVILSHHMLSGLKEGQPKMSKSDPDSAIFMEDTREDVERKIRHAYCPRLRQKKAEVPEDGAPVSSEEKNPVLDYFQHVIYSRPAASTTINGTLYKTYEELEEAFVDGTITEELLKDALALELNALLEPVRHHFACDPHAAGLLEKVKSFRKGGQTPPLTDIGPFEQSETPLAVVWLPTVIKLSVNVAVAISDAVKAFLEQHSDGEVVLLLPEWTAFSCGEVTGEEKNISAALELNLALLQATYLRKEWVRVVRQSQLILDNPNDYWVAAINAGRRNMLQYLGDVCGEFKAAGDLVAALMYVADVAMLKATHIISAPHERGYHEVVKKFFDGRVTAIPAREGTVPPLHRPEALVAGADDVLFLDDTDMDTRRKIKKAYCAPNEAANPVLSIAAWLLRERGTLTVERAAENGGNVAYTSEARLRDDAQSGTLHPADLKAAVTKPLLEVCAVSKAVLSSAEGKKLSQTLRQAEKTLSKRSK
Description: Trypanosoma cruzi tyrosyl tRNA synthetase (TcYRS) _High Tyrosine SOP. Also: in the data most compounds retested in dose-response had high values. The assay is classed as functional. To be noted: 30 µM.

Assay [8] deals with T4, Tyrosyl-tRNA synthetase, putative (Trypanosoma cruzi (strain CL Brener)). Description: Trypanosoma cruzi tyrosyl tRNA synthetase (TcYRS) SOP. To be noted: 30 µM. The class given is functional.
Assay [9] concerns the target Chromo domain-containing protein 1 (Saccharomyces cerevisiae (strain ATCC 204508 / S288c) (Baker's yeast)) (UniProt P32657). Description: ScCHD-1 Enzyme Inhibition Assay. Also: in the data most compounds retested in dose-response had high values. The class given is functional. The conditions noted are these: 30 µM.

For some of these results: Entries with a potency or affinity are not part of this list.

Sialic acid-binding Ig-like lectin 9 (Homo sapiens), sequence (Q9Y336 whole entry): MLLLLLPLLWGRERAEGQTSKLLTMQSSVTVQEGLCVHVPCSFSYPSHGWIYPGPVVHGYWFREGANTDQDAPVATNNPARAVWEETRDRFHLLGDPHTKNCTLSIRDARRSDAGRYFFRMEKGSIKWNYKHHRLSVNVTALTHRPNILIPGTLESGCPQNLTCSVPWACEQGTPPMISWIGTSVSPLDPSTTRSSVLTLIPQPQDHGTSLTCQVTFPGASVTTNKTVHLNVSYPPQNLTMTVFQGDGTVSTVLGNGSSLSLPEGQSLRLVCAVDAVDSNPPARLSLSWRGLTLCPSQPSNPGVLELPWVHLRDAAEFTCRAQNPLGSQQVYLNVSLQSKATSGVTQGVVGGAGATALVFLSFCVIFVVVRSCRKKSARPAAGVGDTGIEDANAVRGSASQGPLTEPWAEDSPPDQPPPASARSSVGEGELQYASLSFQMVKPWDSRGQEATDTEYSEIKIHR
Protein translocase subunit SecA (Escherichia coli (strain K12)), sequence (P10408 whole entry): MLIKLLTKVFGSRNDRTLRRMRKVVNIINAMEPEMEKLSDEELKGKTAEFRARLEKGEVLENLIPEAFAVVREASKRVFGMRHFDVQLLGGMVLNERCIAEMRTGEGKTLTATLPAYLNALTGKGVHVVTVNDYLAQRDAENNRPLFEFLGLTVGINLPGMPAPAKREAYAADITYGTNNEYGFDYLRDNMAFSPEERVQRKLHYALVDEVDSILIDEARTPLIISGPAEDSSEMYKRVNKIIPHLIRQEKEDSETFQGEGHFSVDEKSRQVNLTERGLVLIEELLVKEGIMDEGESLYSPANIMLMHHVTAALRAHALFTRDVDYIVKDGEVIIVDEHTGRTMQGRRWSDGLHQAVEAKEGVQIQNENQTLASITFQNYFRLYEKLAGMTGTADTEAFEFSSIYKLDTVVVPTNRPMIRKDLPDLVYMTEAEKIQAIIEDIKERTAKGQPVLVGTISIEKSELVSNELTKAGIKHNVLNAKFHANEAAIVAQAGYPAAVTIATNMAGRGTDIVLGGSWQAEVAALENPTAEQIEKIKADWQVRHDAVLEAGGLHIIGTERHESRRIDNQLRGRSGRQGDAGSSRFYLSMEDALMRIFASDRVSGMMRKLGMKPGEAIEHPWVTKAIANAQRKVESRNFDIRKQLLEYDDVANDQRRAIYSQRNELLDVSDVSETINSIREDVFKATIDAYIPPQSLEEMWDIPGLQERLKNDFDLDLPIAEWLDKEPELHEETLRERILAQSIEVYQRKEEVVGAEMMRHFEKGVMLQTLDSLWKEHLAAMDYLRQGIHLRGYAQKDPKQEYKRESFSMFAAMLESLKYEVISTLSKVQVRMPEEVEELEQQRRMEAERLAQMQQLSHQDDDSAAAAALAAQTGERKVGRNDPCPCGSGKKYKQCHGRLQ
Chromo domain-containing protein 1 (Saccharomyces cerevisiae (strain ATCC 204508 / S288c) (Baker's yeast)), sequence (P32657 whole entry, the tested form may be a part): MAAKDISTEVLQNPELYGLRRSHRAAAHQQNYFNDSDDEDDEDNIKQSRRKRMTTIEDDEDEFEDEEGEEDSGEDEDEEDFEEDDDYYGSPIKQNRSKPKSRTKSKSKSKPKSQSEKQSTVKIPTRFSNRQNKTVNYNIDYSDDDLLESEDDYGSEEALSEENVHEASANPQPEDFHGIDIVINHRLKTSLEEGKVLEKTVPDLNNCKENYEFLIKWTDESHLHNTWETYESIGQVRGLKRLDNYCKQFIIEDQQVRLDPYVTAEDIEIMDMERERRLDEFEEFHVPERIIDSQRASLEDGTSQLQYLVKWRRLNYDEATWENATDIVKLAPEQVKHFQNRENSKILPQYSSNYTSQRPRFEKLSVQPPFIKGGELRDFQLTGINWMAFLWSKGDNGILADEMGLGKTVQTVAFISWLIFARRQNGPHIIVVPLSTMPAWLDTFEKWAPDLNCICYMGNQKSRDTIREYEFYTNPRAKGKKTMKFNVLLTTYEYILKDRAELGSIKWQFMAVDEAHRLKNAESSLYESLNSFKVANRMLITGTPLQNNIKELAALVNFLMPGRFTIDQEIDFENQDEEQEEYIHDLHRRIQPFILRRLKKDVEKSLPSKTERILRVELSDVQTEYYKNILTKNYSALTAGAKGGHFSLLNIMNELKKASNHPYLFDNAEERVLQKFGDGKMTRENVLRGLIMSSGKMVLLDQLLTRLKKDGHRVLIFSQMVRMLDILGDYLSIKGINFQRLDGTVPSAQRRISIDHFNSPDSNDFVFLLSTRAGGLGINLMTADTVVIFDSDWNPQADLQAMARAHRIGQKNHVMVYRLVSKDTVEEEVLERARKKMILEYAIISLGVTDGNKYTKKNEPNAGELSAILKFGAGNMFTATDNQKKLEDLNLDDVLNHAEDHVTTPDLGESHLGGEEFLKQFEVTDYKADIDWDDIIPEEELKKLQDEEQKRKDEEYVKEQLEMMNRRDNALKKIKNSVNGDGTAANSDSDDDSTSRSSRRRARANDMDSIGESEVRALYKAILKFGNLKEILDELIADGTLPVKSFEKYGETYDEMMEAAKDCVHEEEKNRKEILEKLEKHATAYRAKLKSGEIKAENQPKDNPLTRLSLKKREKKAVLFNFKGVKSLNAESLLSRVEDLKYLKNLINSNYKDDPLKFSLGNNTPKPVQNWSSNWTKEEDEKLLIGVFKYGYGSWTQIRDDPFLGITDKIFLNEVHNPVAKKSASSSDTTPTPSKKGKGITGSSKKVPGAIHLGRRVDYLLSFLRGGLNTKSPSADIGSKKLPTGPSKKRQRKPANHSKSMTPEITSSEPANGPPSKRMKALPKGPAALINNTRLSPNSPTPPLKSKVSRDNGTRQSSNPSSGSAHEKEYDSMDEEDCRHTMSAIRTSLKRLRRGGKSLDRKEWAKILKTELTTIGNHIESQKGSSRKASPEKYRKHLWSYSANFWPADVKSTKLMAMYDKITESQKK

Take `COc1ccc(CN(C)[C@@H]2CN(C(=O)c3cccs3)C[C@H]2O)cc1`: the Percent Effect in assay [1] was -3.27%; in [2], 6.76%; in assay [3], 10.4%; in [4], 2.59%; in the assay with Trypanosoma cruzi, -6.13%; in assay [5], -2.09%. The Percent Effect in assay [6] was 10.6%; in the assay filed under Homo sapiens it was 15.6%; in [7] it was 5.38%; in [8], 9.09%; in assay [9], -9%.
As to `Cc1cnn(CC2CCCCN2C(=O)Cc2csc(C)n2)c1` (stereo unspecified), the Percent Effect was -3.54% in assay [1]; -3.8% in assay [2]; 5.27% in [3]; 1.29% in assay [4]; -5.64% in the assay on Trypanosoma cruzi; -0.645% in assay [5]. Also, the Percent Effect in assay [6] was 6.17%; in the assay filed under Homo sapiens it was 13.6%; in assay [7], 2.08%; in assay [8], -2.53%; in assay [9] it was -19.5%.
As to `O=C(c1ccc(C2CCCO2)s1)N1CCS(=O)(=O)CC1` (stereo unspecified), the Percent Effect in [1] was -1.4%; in assay [2] it was 18.9%; in assay [3], -2.69%; in assay [4], 22.7%; in the assay with Trypanosoma cruzi, 9.07%; in assay [5] it was 1.91%. Also, the Percent Effect in [6] was 17.1%; in the assay filed under Homo sapiens, 6.53%; in assay [7] it was 4.76%; in assay [8], 17.1%; in [9] it was -2.6%.
For `CCCNC(=O)c1cc2c([nH]c1=O)CC(c1cccs1)CC2=O` (stereo unspecified), the Percent Effect in assay [1] is 0.191%; in assay [2], 14.7%; in assay [3], 13.3%; in assay [4] it was 3.54%; in the assay with Trypanosoma cruzi it was 3.34%; in [5], -0.88%. In addition, the Percent Effect is 7.58% in [6]; 21% in the assay filed under Homo sapiens; -4.23% in assay [7]; 12.8% in assay [8]; -7.37% in assay [9].
As to `CC(C)n1ncc2c1NC(=O)CC21C(=O)Nc2c(Cl)cccc21` (stereo unspecified), the Percent Effect in assay [1] was -1.42%; in [2], -1.33%; in assay [3], 3.7%; in assay [4], 7%; in the assay with Trypanosoma cruzi it was -0.393%; in assay [5], -6.87%. The Percent Effect in assay [6] was 0.185%; in the assay listed under Homo sapiens, 34%; in assay [7], 1.06%; in assay [8], 2.56%; in assay [9], -2%.
Regarding `CCN(c1ccc(C(=O)N2CCCC(C)C2)cc1)S(=O)(=O)CC` (stereo unspecified), the Percent Effect is -1.59% in assay [1]; -4.17% in assay [2]; 8.62% in [3]; -2.11% in [4]; 0.0972% in the assay on Trypanosoma cruzi; -3.09% in assay [5]. The Percent Effect is 9.3% in [6]; 23.2% in the assay listed under Homo sapiens; -2.1% in assay [7]; -7.69% in assay [8]; 1.02% in [9].
As for `Cc1cc(C)cc(C2(C(=O)N3CCCC(n4cncn4)C3)CC2)c1` (stereo unspecified), the Percent Effect was -0.118% in assay [1]; 16.2% in [2]; 3.34% in assay [3]; -6.31% in assay [4]; -3.44% in the assay on Trypanosoma cruzi; 2.4% in assay [5]. Also, the Percent Effect in assay [6] is 7.36%; in the assay filed under Homo sapiens it was 12.7%; in [7] it was 6.93%; in assay [8], 18.3%; in assay [9], -6.26%.
Take `Cc1ccc(CNC(=O)CN2CCN(CC(O)C3CC3)CC2)cc1` (stereo unspecified): the Percent Effect in [1] was -0.763%; in [2], 18.2%; in [3], -0.209%; in [4], -0.425%; in the assay with Trypanosoma cruzi, 1.87%; in assay [5], 1.94%. Besides, the Percent Effect was 11.3% in assay [6]; 15.5% in the assay filed under Homo sapiens; 9.52% in [7]; 16.7% in assay [8]; 89.9% in [9].
`Cc1nc(COc2cccc(C#N)c2)no1`: the Percent Effect in assay [1] is -1.52%; in [2], 21.1%; in assay [3], -5.19%; in assay [4], 8.22%; with Trypanosoma cruzi, 5.13%; in [5], -0.36%. The Percent Effect is 8.21% in assay [6]; -0.09% in the assay filed under Homo sapiens; 10.3% in assay [7]; 25.9% in assay [8]; -8.11% in assay [9].
As for `Cc1nc2c(c(NC3CC3)n1)CCN(C(=O)C(C)(C)O)CC2`, the Percent Effect in assay [1] is -2.61%; in assay [2] it was 10.8%; in [3] it was 2.64%; in assay [4], -8.96%; in the assay with Trypanosoma cruzi, -4.99%; in assay [5], -0.319%. Moreover, the Percent Effect is 28% in [6]; 23.3% in the assay listed under Homo sapiens; 3.24% in assay [7]; 7.69% in assay [8]; -1.94% in assay [9].
For `CC1CN=C(N2CCN(C(=O)Nc3nc(-c4ccccc4)ns3)CC2)S1` (stereo unspecified), the Percent Effect was -9.42% in assay [1]; -5.41% in assay [2]; 7.75% in assay [3]; -5.9% in assay [4]; -2.25% with Trypanosoma cruzi; -3.23% in assay [5]. Further, the Percent Effect in assay [6] was 3.35%; in the assay filed under Homo sapiens, 38.4%; in [7], -2.15%; in assay [8], -6.17%; in assay [9], -0.289%.

(Values after ChEMBL document CHEMBL3988442, “University of Dundee, Small-Polar-MMV Screening Library” (2021).)
